What was measured:
Settings in all cases: concentration: 1 μM, replicates: in singlicate; n = 1
[1] = tested on: RPS6KA5(Kin.Dom.2-C-terminal)
[2] = tested on: T1, RSK1(Kin.Dom.1-N-terminal)
T1 construct: gene RPS6KA1

[3] = tested on: T2, RSK1(Kin.Dom.2-C-terminal)
T2 construct: gene RPS6KA1

[4] = tested on: T3, RSK2(Kin.Dom.1-N-terminal)
T3 construct: gene RPS6KA3

[5] = tested on: T4, RSK2(Kin.Dom.2-C-terminal)
T4 construct: gene RPS6KA3

[6] = tested on: T5, RSK3(Kin.Dom.1-N-terminal)
T5 construct: gene RPS6KA2

[7] = tested on: T6, RSK3(Kin.Dom.2-C-terminal)
T6 construct: gene RPS6KA2

[8] = tested on: T7, RSK4(Kin.Dom.1-N-terminal)
T7 construct: gene RPS6KA6

[9] = tested on: T8, RSK4(Kin.Dom.2-C-terminal)
T8 construct: gene RPS6KA6

S6K1 = tested on: S6K1
SBK1 = tested on: SBK1
SGK2 = tested on: SGK2
SGK3 = tested on: SGK3
SGK = tested on: SGK
SIK2 = tested on: SIK2
SIK = tested on: SIK
SLK = tested on: SLK
SNARK = tested on: T9, SNARK
T9 construct: gene NUAK2

SNRK = tested on: SNRK
SRC = tested on: SRC
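Further: KINOMEscan kinase panel screen.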

SMILES | %Inh [1] | %Inh [2] | %Inh [3] | %Inh [4] | %Inh [5] | %Inh [6] | %Inh [7] | %Inh [8] | %Inh [9] | %Inh (S6K1) | %Inh (SBK1) | %Inh (SGK2) | %Inh (SGK3) | %Inh (SGK) | %Inh (SIK2) | %Inh (SIK) | %Inh (SLK) | %Inh (SNARK) | %Inh (SNRK) | %Inh (SRC)
C[C@@H]1CCN(C(=O)CO)C[C@@H]1N(C)c1ncnc2[nH]ccc12 | 13% | 0% | 4% | 0% | 0% | 0% | 23% | 0% | 30% | 1% | 0% | 0% | 1% | 0% | 0% | 10% | 0% | 10% | 3% | 6%
Nc1n[nH]c2nnc(-c3ccccc3)cc12 [SB-517389] | 2% | 28% | 9% | 0% | 76% | 4% | 24% | 0% | 25% | 25% | 10% | 0% | 19% | 0% | 0% | 0% | 0% | 0% | 2% | 0%
COc1cc2c(Nc3cccc(NC(=O)c4ccccc4)c3)ncnc2cc1OCCCN1CCOCC1 [GSK223810] | 0% | 2% | 0% | 18% | 20% | 13% | 11% | 20% | 14% | 0% | 34% | 13% | 1% | 0% | 7% | 0% | 0% | 0% | 0% | 94.7%
CC(C)N1CCC(n2cnc(-c3ccc(F)cc3)c2-c2ccnc(N)n2)CC1 [SB-223132] | 0% | 0% | 56% | 3% | 29% | 12% | 4% | 0% | 66% | 0% | 0% | 0% | 0% | 0% | 4% | 14% | 12% | 0% | 0% | 0%
Cl.c1ccc(Cn2ncc3cc(Nc4ncnc5ccccc45)ccc32)cc1 [GW273749] | 5% | 11% | 3% | 0% | 0% | 0% | 0% | 0% | 17% | 4% | 7% | 0% | 0% | 0% | 0% | 0% | 0% | 10% | 0% | 10%
O=c1cc(N2CCOCC2)nc2n(Cc3cccc(Cl)c3)ccn12 [GSK2296823] | 7% | 10% | 0% | 21% | 27% | 0% | 0% | 0% | 19% | 0% | 32% | 0% | 13% | 0% | 9% | 0% | 0% | 0% | 5% | 2%
CN1c2ccc(-c3ccc(C(=O)NCCO)cc3)cc2-c2[nH]ncc2S1(=O)=O | 14% | 0% | 26% | 12% | 41% | 0% | 35% | 3% | 27% | 33% | 0% | 23% | 0% | 10% | 16% | 16% | 25% | 0% | 0% | 46%
O=C(Nc1n[nH]c2nc(-c3ccco3)c(Br)cc12)c1ccc(CN2CCCC2)cc1.O=C(O)[C@H](O)[C@@H](O)C(=O)O [SB-742352] | 0% | 5% | 0% | 3% | 0% | 0% | 0% | 13% | 0% | 11% | 12% | 1% | 0% | 17% | 3% | 0% | 25% | 0% | 0% | 22%
OCCOCCn1ccc2ncnc(Nc3ccc(Oc4cccc(Cl)c4)c(Cl)c3)c21 | 0% | 0% | 0% | 0% | 0% | 3% | 4% | 0% | 2% | 0% | 0% | 0% | 0% | 0% | 0% | 0% | 39% | 0% | 0% | 0%
CSc1nn2c(=O)cc(N3CCOCC3)nc2n1Cc1cccc(Cl)c1Cl [GSK2347225] | 8% | 18% | 15% | 0% | 0% | 10% | 0% | 0% | 9% | 0% | 6% | 8% | 1% | 0% | 72% | 13% | 18% | 8% | 0% | 26%
Clc1cccc(-c2nc(Nc3ccncc3)c3ccccc3n2)c1 [GW873004] | 16% | 0% | 10% | 49% | 40% | 0% | 2% | 0% | 24% | 0% | 0% | 11% | 0% | 6% | 0% | 63% | 43% | 0% | 0% | 0%
